Compound activity: PubChem, NMMLSC
In the library only some 1.2% were active in any assay of this set; here they are far more common.
RGS8-Gao reg – human RGS8-Galphao interaction regulation. P09471. multiplexed bead flow cytometry, RGS8-Galphao binding; actives lie on both sides. response (percent of control binding), % at 10 µM. hit rate 0.34% among 220,000. AID 1423; in the data active = response below about 60% or above about 140%; inactive = in between;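 note: Galphao activated as the GDP aluminium fluoride complex binding bead-coupled RGS8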
Target sequence (P09471 whole entry, looked up): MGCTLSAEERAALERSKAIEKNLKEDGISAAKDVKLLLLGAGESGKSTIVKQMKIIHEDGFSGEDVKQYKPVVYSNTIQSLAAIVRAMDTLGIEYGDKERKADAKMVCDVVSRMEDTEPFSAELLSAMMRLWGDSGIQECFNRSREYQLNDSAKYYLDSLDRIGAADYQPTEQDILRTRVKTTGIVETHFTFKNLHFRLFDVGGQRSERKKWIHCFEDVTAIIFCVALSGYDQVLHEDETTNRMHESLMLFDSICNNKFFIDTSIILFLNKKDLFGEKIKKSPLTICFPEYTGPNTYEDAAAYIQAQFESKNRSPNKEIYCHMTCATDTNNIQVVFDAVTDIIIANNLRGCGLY
RGS7-Gao – modulates binding of RGS7 to human Galphao; P09471; Multiplexed bead flow cytometry; actives lie on both sides; binding response (% of control), % at 10 µM; hit rate 0.35% among 220,000; AID 1439; in the data active = binding response below about 49% or above about 150%; inconclusive = no clear call, values can overlap the other calls; inactive = in between;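 note: fluorescent Galphao held in activated GDP-AlF4 state binding bead-coupled RGS7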
Avidin fluor – avidin bead compound fluorescence profile. Avidin beads, compound fluorescence 488/530 nm, flow cytometry; hits give high values. fluorescence (KMESF) at 10 µM. hit rate 0.38% among 220,000. AID 1775; in the data active = fluorescence above about 47
RGS16-Gao HTS – RGS16-Galphao interaction regulator (human); O15492+P09471; bead-based flow cytometry RGS16-Galphao binding, fluorescence; actives lie on both sides; binding response (% of control), % at 10 µM; hit rate 0.38% among 220,000; AID 1441; call rule not given here;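 note: Galphao activated by GDP with aluminum fluoride before binding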
Target sequence (O15492 whole entry, looked up): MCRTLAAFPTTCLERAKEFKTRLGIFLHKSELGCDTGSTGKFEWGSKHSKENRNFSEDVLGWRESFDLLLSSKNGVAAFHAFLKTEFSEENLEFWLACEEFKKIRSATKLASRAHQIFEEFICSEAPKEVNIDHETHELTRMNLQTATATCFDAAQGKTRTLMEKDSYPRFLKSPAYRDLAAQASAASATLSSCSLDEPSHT
Target sequence (P09471 whole entry, looked up): as the sequence (P09471 whole entry, looked up) above
GSH fluor – GSH bead compound fluorescence profile. GSH beads flow cytometry, compound fluorescence 488/530 nm; hits give high values. fluorescence (KMESF) at 10 µM. hit rate 0.25% among 190,000; in the data active = fluorescence above about 89;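 note: glutathione beads carrying GST-tagged Bcl family fusion proteins plus one bare bead set; values are compound well signal with DMSO vehicle wells as background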
RGS4-Gao reg – modulates binding of RGS4 to human Galphao; AID 1415; P09471; Multiplexed bead flow cytometry; actives lie on both sides; binding response (% of control), % at 10 µM; hit rate 0.33% among 220,000; in the data active = binding response below about 49% or above about 150%; inactive = in between;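 note: fluorescent Galphao activated with aluminum fluoride binding bead-coupled RGS4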
The depositor's hits bear a star; [ ] = remark or other dose.

`O=C(OCc1nnc(-c2ccccc2)o1)c1cccnc1Cl` gave RGS8-Gao reg 101, RGS7-Gao 100, Avidin fluor 9, RGS16-Gao HTS 100, GSH fluor 13 and RGS4-Gao reg 104.
Screening O=C(CNS(=O)(=O)/C=C/c1ccccc1)OC1CCOC1=O (stereo unspecified) returned RGS8-Gao reg 101, RGS7-Gao 97, Avidin fluor 11, RGS16-Gao HTS 100, GSH fluor 22 and RGS4-Gao reg 96.
For O=C1CC(c2ccc(F)cc2)Sc2nc(C34CC5CC(CC(C5)C3)C4)nn21 (stereo unspecified) the results were RGS8-Gao reg 103, RGS7-Gao 98, Avidin fluor 16, RGS16-Gao HTS 96, GSH fluor 10 and RGS4-Gao reg 96.
For Cc1nc2ccccc2c(=O)n1NC(=O)c1ccccc1[N+](=O)[O-] the results were RGS8-Gao reg 104, RGS7-Gao 114, Avidin fluor 49*, RGS16-Gao HTS 106, GSH fluor 22 and RGS4-Gao reg 102.
Screening CC(C)CC(=O)Nc1ccc(-c2nc3ccccc3c(=O)[nH]2)cc1 returned RGS8-Gao reg 102, RGS7-Gao 98, Avidin fluor 3, RGS16-Gao HTS 99, GSH fluor 11 and RGS4-Gao reg 98.
Screening N=c1ccn2c(n1)OC1C(O)C(CO)OC12 (stereo unspecified) returned RGS8-Gao reg 95, RGS7-Gao inconclusive, Avidin fluor 6, RGS16-Gao HTS 90 and RGS4-Gao reg 94.
NC(=O)Cn1nnc(-c2ccc(CN3CCCCC3)cc2)n1 was read as RGS8-Gao reg 99, RGS7-Gao 93, Avidin fluor 10, RGS16-Gao HTS 102, GSH fluor 12 and RGS4-Gao reg 99.
Screening O=C(c1cc2c(ccc3ccccc32)o1)N1CCN(c2ncc(C(F)(F)F)cc2Cl)CC1 returned RGS8-Gao reg 100, RGS7-Gao 100, Avidin fluor 8, RGS16-Gao HTS 104, GSH fluor 277* and RGS4-Gao reg 102.
`CCc1nccn1S(=O)(=O)c1cc(Br)ccc1OC` gave RGS8-Gao reg 99, RGS7-Gao 101, Avidin fluor 32, RGS16-Gao HTS 101, GSH fluor 23 and RGS4-Gao reg 102.
For CCN(CC)CCCN(Cc1cc2cc3c(cc2[nH]c1=O)OCCO3)C(=O)Nc1ccccc1 the results were RGS8-Gao reg 98, RGS7-Gao 106, Avidin fluor 54*, RGS16-Gao HTS 103, GSH fluor 14 and RGS4-Gao reg 102.
`CCOC(=O)c1c(NC(=O)N/N=C/c2ccccc2OCC)sc(C(C)=O)c1C` gave RGS8-Gao reg 85, RGS7-Gao 90, Avidin fluor 5, RGS16-Gao HTS 27, GSH fluor 447* and RGS4-Gao reg 90.
CCn1c2ccccc2c2cc(NC(=O)N3CCOCC3)ccc21 was read as RGS8-Gao reg 104, RGS7-Gao 104, Avidin fluor 47*, RGS16-Gao HTS 114, GSH fluor 13 and RGS4-Gao reg 105.
`COc1ccc(NC(=O)CSc2ccc(NC(C)=O)cc2)cc1S(=O)(=O)N1CCCCC1` gave RGS8-Gao reg 100, RGS7-Gao 133, Avidin fluor 74*, RGS16-Gao HTS 105, GSH fluor 23 and RGS4-Gao reg 136.
`N#CC(C(=O)Nc1ccc(Cl)c(Cl)c1)=C1Nc2ccccc2N1` gave RGS8-Gao reg 101, RGS7-Gao 105, Avidin fluor 50*, RGS16-Gao HTS 102, GSH fluor 26 and RGS4-Gao reg 99.
Screening CCN(CC)CCn1c(=N)n(CC(O)COc2ccccc2)c2ccccc21 (stereo unspecified) returned RGS8-Gao reg 91, RGS7-Gao inconclusive, Avidin fluor 51*, RGS16-Gao HTS 87 and RGS4-Gao reg 113.
For COc1ccccc1NC(=O)/C(=C\c1cccs1)NC(=O)c1ccco1 the results were RGS8-Gao reg 111, RGS7-Gao inconclusive, Avidin fluor 49*, RGS16-Gao HTS 124 and RGS4-Gao reg 119.
C#CCN(CC=C)C(=O)CCc1nnc(COc2ccccc2)o1 was read as RGS8-Gao reg 103, RGS7-Gao 101, Avidin fluor 10, RGS16-Gao HTS 105, GSH fluor 8 and RGS4-Gao reg 101.
O=S(=O)(NCCc1ccccc1)c1ccc(Cl)nc1 was read as RGS8-Gao reg 101, RGS7-Gao 102, Avidin fluor 12, RGS16-Gao HTS 106, GSH fluor 4 and RGS4-Gao reg 103.
Screening Cc1cc(C)cc(OCC(=O)Nc2ccccc2N2CCCCC2)c1 returned RGS8-Gao reg 100, RGS7-Gao 110, Avidin fluor 69*, RGS16-Gao HTS 101, GSH fluor 26 and RGS4-Gao reg 101.
Screening Cc1csc(NC(=O)c2ccco2)n1 returned RGS8-Gao reg 98, RGS7-Gao 101, Avidin fluor 5, RGS16-Gao HTS 105, GSH fluor 17 and RGS4-Gao reg 98.
For COc1ccc(OCCC(=O)OCC(=O)NCc2ccco2)cc1 the results were RGS8-Gao reg 99, RGS7-Gao 94, Avidin fluor 6, RGS16-Gao HTS 92, GSH fluor 259* and RGS4-Gao reg 93.
For Cc1cccn2c(=O)c(C=O)c(N3CCSCC3)nc12 the results were RGS8-Gao reg 99, RGS7-Gao inconclusive, Avidin fluor 8, RGS16-Gao HTS 96 and RGS4-Gao reg 95.
CCOc1ccccc1/C=N/NC(=O)c1cccc(S(=O)(=O)N(CC)CC)c1 was read as RGS8-Gao reg 100, RGS7-Gao 92, Avidin fluor 11, RGS16-Gao HTS 94, GSH fluor 11 and RGS4-Gao reg 93.
CC(C)(C)c1ccc(C(=O)CC(=O)c2cc(Cl)ccc2O)cc1 was read as RGS8-Gao reg 101, RGS7-Gao 103, Avidin fluor 8, RGS16-Gao HTS 110, GSH fluor 245* and RGS4-Gao reg 107.
`CCOC(=O)c1ccc(S(=O)(=O)N2CCN(CC(=O)NC(=O)NC3CCCCC3)CC2)cc1` gave RGS8-Gao reg 152*[activator], RGS7-Gao 176*[activator], Avidin fluor 14, RGS16-Gao HTS 185*[activator], GSH fluor 30 and RGS4-Gao reg 188*[activator].
For COc1ccccc1-c1cc(C(F)(F)F)nc(S(=O)(=O)CCCC(=O)NC(C)C)n1 the results were RGS8-Gao reg 100, RGS7-Gao 102, Avidin fluor 19, RGS16-Gao HTS 95, GSH fluor 5 and RGS4-Gao reg 90.
For CCOC(=O)c1[nH]c2ccc(OC)cc2c1NC(C)=O the results were RGS8-Gao reg 101, RGS7-Gao 121, Avidin fluor 62*, RGS16-Gao HTS 102, GSH fluor 15 and RGS4-Gao reg 106.
`COc1ccccc1CNC(=O)Cn1cnc2ccccc2c1=O` gave RGS8-Gao reg 123, RGS7-Gao 122, Avidin fluor 6, RGS16-Gao HTS 166, GSH fluor 234* and RGS4-Gao reg 131.
